Inconclusive results are not listed. Calls of active or inactive are those of the source. Unless noted, the call rests on the fitted dose curve; in most records, active means well fitted curve in the direction sought with a large enough effect; inconclusive means small, poorly fitted or top-dose-only effect, or another doubt; inactive means no such curve, though single readings can be large; an effect the other way counts as inactive or inconclusive.
Tests used:
[1] = qHTS assay for measurement of the activity of small molecule inhibitors on Zika virus induced Caspase-3 activity in human iPSC derived neural progenitor cells (hNPCs) (AID 1224857); conditions: hNPCs ZIKV-induced caspase-3/7, Caspase-Glo luminescence, 6 h; series mostly up to 45.7 µM; further: % of control where 0% means no effect; nearly all actives have a fitted effect of over 65% in size
In short: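 Zika virus (2 FFU/cell) infection of human iPSC-derived NPCs, 6 h, following 1 h compound preincubation. Read-out: Caspase-Glo 3/7 luminescence.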

[2] = qHTS assay for measurement of the activity of small molecule inhibitors on Zika virus induced Caspase-3 activity in human astrocytoma cells (AID 1224859); conditions: SNB-19 ZIKV-induced caspase-3/7, luminescence, 6 h; series mostly up to 45.7 µM;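 further: plate controls were ZIKV-infected untreated cells for no effect and uninfected cells for full effect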
In short: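 Caspase activation in ZIKV-infected SNB-19 cells (2 FFU/cell, 6 h) measured by Caspase-Glo 3/7 luminescence after 30 min RT; compound pre-incubated 1 h; normalised to uninfected and infected controls.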

[3] = qHTS assay to identify small molecule inhibitors of chordoma cells - UCH-1 (AID 1259355); conditions: UCH-1 chordoma viability, CellTiter-Glo, 48 h, combination, with auranofin plus four topoisomerase inhibitors; series mostly up to 46.1 µM; further: on the % scale 0 is the no-effect control and ±100 the full control effect; nearly all actives have a fitted effect of over 55% in size
In short: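 A 48hr growth-inhibition format: each drug tested at 15 concentrations together with added auranofin, camptothecin, doxorubicin, rubitecan and topotecan, with cell viability quantified as CellTiter-Glo luminescence.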

[4] = qHTS assay to identify small molecule inhibitors of chordoma cells - UCH-2 (AID 1259356); conditions: UCH-2 chordoma viability, CellTiter-Glo ATP luminescence, 48 h; series mostly up to 46.1 µM; further: on the % scale 0 is the no-effect control and ±100 the full control effect
[5] = P-glycoprotein substrates identified in KB-8-5-11 adenocarcinoma cell line, qHTS therapeutic library screen (AID 1346987); conditions: KB-8-5-11 (P-gp overexpressing) viability, CellTiter-Glo, 72 h; series mostly up to 44.5 µM; further: on the % scale 0 is the no-effect control and ±100 the full control effect; nearly all actives have a fitted effect of over 65% in size
In short: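 Compounds are pinned in dose-response onto KB-8-5-11 cells (500 cells/well, colchicine-free medium) and left 72 h at 37 degree C. CellTiter-Glo luminescence then yields AC50 values.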

[6] = NS1 protein of Zika virus - qHTS assay to identify small molecule inhibitors in human HEK 293 cells (AID 1347053); conditions: HEK293 ZIKV MR766 infection, NS1 TR-FRET, 24 h; series mostly up to 46.1 µM;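 further: plate controls were infected untreated cells for no effect and uninfected cells for full effect; nearly all actives have a fitted effect of over 55% in size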
In short: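 Read-out is a two-antibody TR-FRET for ZIKV NS1, normalized between uninfected cells and infected cells. Compound added 1 h before MR766 infection at MOI 0.5; human HEK 293 cells incubated 24 h, 37 C.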

[7] = Natriuretic polypeptide receptor (hNpr1) antagonism - Pilot counterscreen GloSensor control cell line (AID 1347045; calls by dose curve; further: on the % scale 0 is the no-effect control and ±100 the full control effect); conditions: HEK293 cGMP GloSensor cells, SNP-stimulated luminescence, 20 min; series mostly up to 38.3 µM
In short: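 Control counterscreen: luciferase cGMP-biosensor HEK293 cells (no Npr1) received compound for 30 min at room temperature after GloSensor substrate loading. Luminescence was measured before and 20 min after soluble guanylyl cyclase activation by 50 uM nitroprusside.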

[8] = biological target: Atrial natriuretic peptide receptor 1 (Homo sapiens) (UniProt P16066); assay: Natriuretic polypeptide receptor (hNpr1) antagonism - Pilot screen (AID 1347049; calls by dose curve;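 further: HEK293 cells with hNpr1 and GloSensor cGMP luciferase stimulated by 0.1 nM hNppA; agonist-evoked cGMP luminescence read 20 min after hNppA addition; on the % scale 0 is the no-effect control and ±100 the full control effect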); conditions: hNpr1 cells, antagonist mode cGMP read-out; series mostly up to 57.5 µM
Chain of Atrial natriuretic peptide receptor 1 (Homo sapiens) (P16066 whole entry, looked up): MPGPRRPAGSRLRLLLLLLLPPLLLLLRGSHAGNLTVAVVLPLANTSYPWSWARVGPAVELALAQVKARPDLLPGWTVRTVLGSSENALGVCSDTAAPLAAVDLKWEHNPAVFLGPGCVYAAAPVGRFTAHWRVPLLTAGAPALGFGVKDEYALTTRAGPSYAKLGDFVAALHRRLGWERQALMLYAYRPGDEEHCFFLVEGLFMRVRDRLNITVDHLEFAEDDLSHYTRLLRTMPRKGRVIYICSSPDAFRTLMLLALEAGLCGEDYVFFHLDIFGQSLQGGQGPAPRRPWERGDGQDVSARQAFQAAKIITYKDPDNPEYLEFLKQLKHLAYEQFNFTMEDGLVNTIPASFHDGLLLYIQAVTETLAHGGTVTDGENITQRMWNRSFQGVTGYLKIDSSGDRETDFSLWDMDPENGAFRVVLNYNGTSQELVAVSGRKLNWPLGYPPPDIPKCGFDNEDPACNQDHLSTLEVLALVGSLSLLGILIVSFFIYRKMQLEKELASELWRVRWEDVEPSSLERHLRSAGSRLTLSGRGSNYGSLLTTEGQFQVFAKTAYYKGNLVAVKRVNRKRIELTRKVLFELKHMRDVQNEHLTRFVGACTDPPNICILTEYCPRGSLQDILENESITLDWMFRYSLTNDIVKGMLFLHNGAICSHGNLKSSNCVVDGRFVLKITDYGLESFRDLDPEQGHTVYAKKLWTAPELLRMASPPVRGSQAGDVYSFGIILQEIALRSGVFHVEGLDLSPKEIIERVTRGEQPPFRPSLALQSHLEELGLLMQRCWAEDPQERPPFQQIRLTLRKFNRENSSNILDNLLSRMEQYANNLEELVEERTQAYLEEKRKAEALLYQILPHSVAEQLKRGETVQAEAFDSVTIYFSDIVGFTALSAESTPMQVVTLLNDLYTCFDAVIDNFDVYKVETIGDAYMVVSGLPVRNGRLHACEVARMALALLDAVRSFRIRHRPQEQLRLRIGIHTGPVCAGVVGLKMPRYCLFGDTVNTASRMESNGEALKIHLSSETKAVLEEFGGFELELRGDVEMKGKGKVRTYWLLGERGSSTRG
In short: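 Cells expressing receptor plus cGMP biosensor are seeded and incubated overnight at 37C, then loaded with GloSensor reagent (2% final) at room temperature for 2 h. Library compounds go on for 30 min. A pre-read precedes agonist (hNppA, 0.1 nM final) and a 20-min readout.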

[9] = biological target: T1, Tyrosine-protein phosphatase non-receptor type substrate 1 (Homo sapiens) + Leukocyte surface antigen CD47 (Homo sapiens) (UniProt P78324+Q08722); assay: CD47-SIRPalpha protein protein interaction - LANCE assay qHTS validation (AID 1347057; active means well fitted curve in the direction sought with a large enough effect in the signal ratio, with a control signal flat, not every such curve was filed as active; the % refers to the signal ratio; further: 0% is about no effect); conditions: Recombinant CD47-His / biotin-SIRPalpha, TR-FRET ratio; series mostly up to 38.3 µM
T1 sequence (P78324 whole entry, looked up, the tested form may be a part): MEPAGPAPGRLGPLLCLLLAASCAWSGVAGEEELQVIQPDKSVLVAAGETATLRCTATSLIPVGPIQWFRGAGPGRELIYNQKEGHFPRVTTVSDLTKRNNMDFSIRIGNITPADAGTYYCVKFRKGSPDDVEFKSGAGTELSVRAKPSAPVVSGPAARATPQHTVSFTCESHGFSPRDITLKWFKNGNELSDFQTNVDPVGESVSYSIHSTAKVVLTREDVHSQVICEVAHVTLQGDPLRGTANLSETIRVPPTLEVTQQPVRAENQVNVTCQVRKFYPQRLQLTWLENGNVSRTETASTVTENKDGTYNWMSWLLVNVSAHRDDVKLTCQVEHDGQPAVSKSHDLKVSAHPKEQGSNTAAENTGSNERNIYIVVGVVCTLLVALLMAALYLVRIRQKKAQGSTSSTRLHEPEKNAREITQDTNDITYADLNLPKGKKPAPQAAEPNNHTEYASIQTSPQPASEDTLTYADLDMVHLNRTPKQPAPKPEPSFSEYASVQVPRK
T1 sequence (Q08722 whole entry, looked up, the tested form may be a part): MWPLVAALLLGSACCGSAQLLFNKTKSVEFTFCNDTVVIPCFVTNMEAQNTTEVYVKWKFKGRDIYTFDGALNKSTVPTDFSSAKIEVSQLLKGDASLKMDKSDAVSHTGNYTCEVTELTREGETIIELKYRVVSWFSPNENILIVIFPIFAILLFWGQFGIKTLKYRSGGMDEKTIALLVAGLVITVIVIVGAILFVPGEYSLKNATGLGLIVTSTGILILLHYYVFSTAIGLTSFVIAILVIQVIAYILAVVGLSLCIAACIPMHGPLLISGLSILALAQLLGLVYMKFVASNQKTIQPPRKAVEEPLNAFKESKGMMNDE
In short: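 Inhibition of soluble CD47/SIRPalpha ectodomain association by titrated compounds, measured as 665/615 nm time-resolved FRET ratio after sequential 30 min room-temperature incubations.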

[10] = biological target: T1, Tyrosine-protein phosphatase non-receptor type substrate 1 (Homo sapiens) + Leukocyte surface antigen CD47 (Homo sapiens); assay: CD47-SIRPalpha protein protein interaction - HTRF assay qHTS validation (AID 1347058; active means well fitted curve in the direction sought with a large enough effect in the signal ratio, not every such curve was filed as active; the % refers to the signal ratio; further: 0% is about no effect); conditions: TR-FRET HTRF CD47-His / biotin-SIRPalpha binding, ratio 665/615; series mostly up to 38.3 µM
In short: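 Soluble extracellular domains (6His-CD47, Avi-tag-biotinylated SIRPalpha) in PBS pH 7.4 with 0.05% IGEPAL CA-630. Compounds were preincubated 30 min at RT with CD47 and anti-His-Eu, then SIRPalpha and SAV-XL665 were added. TR-FRET 665/615 ratio.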

COc1ccc2c(c1)C(=O)N(CCc1ccc(S(=O)(=O)NC(=O)NC3CCCCC3)cc1)C(=O)C2(C)C
inactive: outcome [1] | outcome [2] | Potency [3] | outcome [4] | Potency [5] | Potency [6]

Cc1cccc(C)c1NC(=O)CN(CC(=O)O)CC(=O)O
inactive: outcome [1] | outcome [2] | Potency [3] | outcome [4] | Potency [5] | Potency [6]

N[C@@H](CSSC[C@H](N)C(=O)O)C(=O)O
inactive: activity change, negative = inhibition [1] -8.71% [at 0.568 µM] | activity change, negative = inhibition [2] 23% [at 0.568 µM] | Potency [3] | outcome [4] | Potency [5] | activity change, negative = inhibition [6] -26.2% [at 0.593 µM]

COc1ccccc1O
inactive: outcome [1] | outcome [2] | Potency [3] | outcome [4] | Potency [5] | Potency [6]

NCCNCCNCCN
inactive: outcome [1] | outcome [2] | Potency [3] | outcome [4] | Potency [5] | Potency [6]

O=C1OC(OC(=O)c2cccnc2Nc2cccc(C(F)(F)F)c2)c2ccccc21 (stereo not drawn)
inactive: outcome [1] | outcome [2] | Potency [3] | outcome [4] | Potency [5] | Potency [6]

O=c1cc[nH]c(=O)[nH]1
inactive: outcome [1] | outcome [2] | Potency [3] | outcome [4] | Potency [5] | Potency [6]

Oc1cccc(O)c1
inactive: outcome [1] | outcome [2] | Potency [3] | outcome [4] | Potency [5] | Potency [6]

O=c1cc[nH]c(=S)[nH]1
inactive: outcome [1] | outcome [2] | Potency [3] | outcome [4] | Potency [5] | Potency [6]

C[C@@H]1CC[C@@]2(OC1)O[C@H]1C[C@H]3[C@@H]4CC[C@H]5C[C@@H](O)CC[C@]5(C)[C@H]4CC(=O)[C@]3(C)[C@H]1[C@@H]2C
inactive: activity change, negative = inhibition [1] 4.72% [at 4.53 µM] | activity change, negative = inhibition [2] -4.08% [at 4.53 µM] | Potency [3] | outcome [4] | Potency [5] | activity change, negative = inhibition [6] -2.82% [at 4.81 µM]

N[C@H]1C(O)O[C@H](CO)[C@@H](O)[C@@H]1O (stereo partly drawn)
inactive: outcome [1] | outcome [2] | Potency [3] | outcome [4] | Potency [5] | Potency [6]

CC(O)CN(CCN(CC(C)O)CC(C)O)CC(C)O (stereo not drawn)
inactive: outcome [1] | outcome [2] | Potency [3] | outcome [4] | Potency [5] | Potency [6]

O=C(O)[C@@H]1CSCN1
inactive: outcome [1] | outcome [2] | Potency [3] | outcome [4] | Potency [5] | Potency [6]

COc1cc(C)c(Cc2cnc(N)nc2N)cc1OC
inactive: outcome [1] | outcome [2] | Potency [3] | outcome [4] | Potency [5] | Potency [6]

CCCCN(CCCC)CCCOC(=O)c1ccc(N)cc1
inactive: outcome [1] | outcome [2] | Potency [3] | outcome [4] | Potency [6]

CN1[C@@H]2CC(OC(=O)[C@H](CO)c3ccccc3)C[C@H]1[C@@H]1O[C@@H]12 (stereo partly drawn)
inactive: outcome [1] | outcome [2] | Potency [3] | outcome [4] | Potency [6]

O=C1c2c(O)cccc2Cc2cccc(O)c21
inactive: outcome [1] | outcome [2] | Potency [3] | outcome [4] | Potency [5] | Potency [6]

O=C1N=C(O)CN1/N=C/c1ccc(-c2ccc([N+](=O)[O-])cc2)o1
inactive: outcome [1] | outcome [2] | outcome [4] | Potency [5] | outcome [7] | outcome [8] | Potency [6]

Nc1ccc(S(=O)(=O)Nc2ccc(Cl)nn2)cc1
inactive: outcome [1] | outcome [2] | Potency [3] | outcome [4] | Potency [5] | Potency [6]

O=C(CCCN1CCN(c2ccccn2)CC1)c1ccc(F)cc1
inactive: outcome [1] | outcome [2] | Potency [3] | outcome [4] | Potency [5] | Potency [6]

C[C@](N)(Cc1ccc(O)cc1)C(=O)O
inactive: outcome [1] | outcome [2] | Potency [3] | outcome [4] | outcome [7] | outcome [8] | Potency [6] | outcome [9] | outcome [10]

— PubChem BioAssay (NCATS)
